The campaign covered roughly 330,000 compounds. About 4,400 (1.3%) were called active.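 How the source made its calls: active means growth inhibition of the mutant yeast at or above 50%; inactive means the rest.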 The entries come from a sample that favours actives as a whole.
Assay: growth inhibition of tim23-1 ts yeast – luminescence, uHTS, primary screen (AID 463212);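 further: temperature-sensitive mutant grown at 25 °C; plate controls were DMSO-treated mutant yeast for no effect and medium wells lacking yeast for full effect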
Conditions: S. cerevisiae tim23-1 growth, BacTiter-Glo luminescence, 24 h; at 20 µM; hits give high values

inhibition, inactive:
CCOC(=O)c1ccc(NC(=O)c2cccnc2)cc1 13.2%
Cc1ccccc1Nc1nc(-c2cccnc2)cs1 33.4%
O=C(N/N=C/c1cccc(Br)c1)c1ccc(N2CCCC2=O)cc1 12.3%
CC(C)CNC(=O)COC(=O)c1ccccc1OCC(=O)Nc1ccc(Br)cc1 -11.3%
CC(Oc1ccc2c(-c3ccccc3)cc(=O)oc2c1)C(=O)NC(Cc1c[nH]c2ccccc12)C(=O)O (stereo not drawn) 21%
CC(=O)c1ccccc1NC(=O)C1CC(=O)N(c2ccc3c(c2)OCCO3)C1 (stereo not drawn) 14.1%
CCOC(=O)C1CCCN(S(=O)(=O)c2ccc(-n3cnnn3)c(C)c2)C1 (stereo not drawn) 2.62%
COc1ccccc1CN1CC(C(=O)NCCc2cn[nH]c2)CCC1=O (stereo not drawn) 11.8%
CCc1cccc(NC(=O)CCCN2C(=O)C(c3ccccc3)Oc3cccnc32)c1 (stereo not drawn) 35.3%
COc1ccc(N(Cc2cc3ccc(C)cc3[nH]c2=O)S(=O)(=O)c2ccccc2)cc1 48.9%
CC(C)c1cc(C(=O)N/N=C/C(Br)=C/c2ccccc2)n[nH]1 34.3%
NC(=S)c1ccc(C(N)=S)o1 -0.65%
COc1cc2ccccc2cc1C(=O)N1CCOCC1 22.5%
O=C(CO/N=C/c1ccc(OC(F)F)cc1)NCc1ccc(F)cc1 8.87%
COc1ccc(NC(=O)NNC(=O)COc2cc(C)c(Cl)c(C)c2)c(OC)c1 -17.4%
CCOc1ccc(CC(=O)NCCS(=O)(=O)N2CCN(c3ccccc3)CC2)cc1 -7.53%
C[C@H]1CC[C@]2(O[C@@H](CCO)C[C@@H](O)[C@@H]2O)O1 23.4%
COc1cccc2c1CCC(NC(C)=O)C2=O (stereo not drawn) 0.522%
COc1cc(OC)c2c(-c3cccc(-c4cccc(N)c4)c3)cc(=O)oc2c1 35.7%
Cc1nn(C)c(C)c1CN(C(=O)CCc1nnc(Cc2c[nH]c3ccccc23)o1)C(C)C 20.5%
CCOCCOCCC(C(=O)O)P(=O)(c1ccccc1)c1ccccc1 (stereo not drawn) 20.6%
CCOC(=O)CSc1nnc(CNC(=O)Cc2ccccc2)n1-c1ccccc1OC 7.97%
O=C(O)C1CCCN(CCC=C(c2ccccc2)c2ccccc2)C1 (stereo not drawn) 4.65%
C=CCn1c(=O)c(C(=O)Nc2ncccc2O)c(O)c2ccccc21 33.8%
Cc1c(Br)ccc(NC(=O)COc2ccccc2C(N)=O)c1C 3.99%
CCCn1c(=O)c(C(=O)Nc2cc(C)ccn2)c(O)c2ccccc21 13.4%
COc1cc(/C=N/NC(=O)CCc2n[nH]c(=O)[nH]c2=O)ccc1O 5.73%
CC(=O)Oc1ccc(C(C)=O)c2c1OCCO2 5.79%
COc1cc(OC)c(C(=S)N2CCCC2)cc1OC 11.7%
Cc1[nH]n(C)c(=O)c1N=Nc1ccc(S(C)(=O)=O)cc1 11.7%
CSc1ccc(S(=O)(=O)NC2CCCCC2)cc1 31.1%
Cc1ccc(-n2c(SCC(=O)N/N=C/C=C/c3ccccc3[N+](=O)[O-])nc3ccccc3c2=O)cc1 12.1%
Cc1cccc(CS(=O)(=O)c2ncc(Cl)c(C(=O)Nc3ccc(F)cc3)n2)c1 39.1%
CC[C@@H]1Cc2cc(O)ccc2C2=C1c1ccc(O)cc1C[C@H]2CC -6.54%
O=C(COC(=O)/C(=C/c1cccs1)c1cccs1)NCc1ccccc1Cl 24%
CC(C)c1ccc(NC(=O)[C@@H](NC(=O)N2CC(=O)Nc3ccccc32)C(C)C)cc1 10.9%
COc1cnc(-c2ccccn2)nc1Oc1ccc(C(C)(C)C)cc1 41.2%
CCCCn1c(O)c(N=NC(=O)Cn2c(C(F)(F)F)nc3ccccc32)c2ccccc21 -27.6%
O=C1OC(c2ccc(Cl)cc2)=N/C1=C\c1cccnc1 40.9%
CCN(CC(=O)Nc1cc(Cl)ccc1C)C(=O)CSCc1ccccc1 18.4%
CN(C)NC(=O)c1csnc1-c1c(Cl)cccc1Cl -15.4%
O=C(Nc1ccccc1)c1cc2ccccc2[nH]1 -6.12%
COc1ccc(N(CC(=O)NC2CCCCC2)S(=O)(=O)c2c(C)[nH]c(=O)[nH]c2=O)cc1 6.85%
Cc1c(NC(=O)c2cc(-c3ccc(Cl)s3)nc3ccccc23)c(=O)n(-c2ccccc2)n1C 25.7%
CCCNC(=O)Nc1ccccc1C(=O)Nc1ccc(OC)cc1 11%
COc1cccc(C(=O)Nc2nc3ccc(S(C)(=O)=O)cc3s2)c1 23.6%
CC1=C(C(N)=O)C(c2ccc3c(c2)OCO3)n2nc(-c3cccc(C)c3)nc2N1 (stereo not drawn) 18.1%
O=C(O)Cn1c(Cc2ccccc2)nc2ccccc21 -1.32%
O=S(=O)(Nc1ccc(-c2ccc(N3CCOCC3)nn2)cc1)c1cc(Cl)ccc1Cl 36%
Cc1csc(NC(=O)c2ccc(C)s2)n1 17%
CCc1ccc(C2C(C#N)=C(N)N(N3CCOCC3)C3=C2C(=O)CC(C)(C)C3)s1 (stereo not drawn) 5.14%
O=C(O)c1cccc(NC(=S)N/N=C/c2c[nH]c3ccccc23)c1 7.37%
CCc1noc(C)c1C(=O)Nc1nc(-c2ccccc2)cs1 22.5%
Cc1ccc(C(=O)OC2CCCN(C)C2)cc1 (stereo not drawn) -2.9%
C(=N\Nc1ccc2ccccc2n1)/c1ccc2c(c1)OCO2 18.7%
Cc1ccccc1NC(=S)NNC(=O)c1cccc(Br)c1 14.7%
O=C(Nc1nn(Cc2ccccc2F)cc1Br)c1cccs1 17.3%
CCCc1[nH]nc2c1C(c1ccc(OC(=O)c3ccco3)cc1)C(C#N)=C(N)O2 (stereo not drawn) -11.4%
COc1ccc(/C=C(\C#N)C(=O)OCC(=O)N(C)C2CCS(=O)(=O)C2)cc1 (stereo not drawn) -18.1%
O=C(CSc1nnnn1C1CCCC1)N1CCCCC1 4.13%
O=C(O)C#Cc1cccc2ccccc12 7.2%
Cc1c(C)c2ccc(OCC(=O)N3CCN(c4cccc(Cl)c4)CC3)cc2oc1=O -6.57%
CCc1ccc(NC(=O)CS(=O)CC(=O)N2CCN(c3ccccc3F)CC2)cc1 (stereo not drawn) -23.1%
O=C(NCC(=O)N(CC1CCCO1)C(C(=O)NC1CCCCC1)c1ccccc1)c1ccco1 (stereo not drawn) 14.7%
CN1CCN(c2nc(Nc3ccc(O)cc3)nc3ccccc23)CC1 -37.1%
Cc1ccc(C2=C/C(=C\c3cccnc3)C(=O)O2)cc1 33.4%
CCOc1ccc(CCNC(=O)COC(=O)CCS(=O)(=O)c2ccc(C)cc2)cc1OCC 8.24%
CC[C@]12c3[nH]c4ccc(OC)cc4c3CCN1C(=O)C(CC(=O)NCCN1CCOCC1)C[C@@H]2C(=O)N1CCN(C(=O)C2CC2)CC1 (stereo partly drawn) 26.2%
C#CCN1C(=O)C(O)(CC(=O)c2cc(OC)ccc2OC)c2ccccc21 (stereo not drawn) 30%
Cc1ccccc1NC(=O)COc1cccc2c1CCNC2=O 12.3%
CCOc1ccccc1NC(=O)c1cc(S(=O)(=O)N2CCC3(CC2)OCCO3)ccc1F 24.5%
COc1ccc(-c2nc3cnccn3c2NC2CCCCC2)cc1-c1cccc(Cl)c1 21.6%
Cc1ccccc1-n1nc(SCC(=O)O)sc1=S -2.14%
O=C1NC(c2ccccc2)Oc2ccccc21 (stereo not drawn) 22.9%

inhibition, active:
Cc1ccc(Oc2cnn(-c3ccccc3)c(=O)c2Br)cc1 55.2%
COc1cccc(-c2sc3ccc(OC)cc3c2-c2ccc(OCCN3CCCCC3)cc2)c1 58.8%
COc1cc(/C=N/Nc2nc3ccccc3s2)ccc1O 51.9%
Cc1ccccc1C1=N/C(=C/c2cccnc2)C(=O)O1 51.8%
COc1ccc(-c2nc3cc(C)ccn3c2NC2CCCCC2)cc1SC1CCCCC1 52.3%
Cc1nn(CC(=O)Nc2nc3ccccc3s2)c(C)c1[N+](=O)[O-] 69.8%
Cc1cc2ncn(CCCCOc3ccccc3)c2cc1C 51.5%
Cc1ccc(C(=O)OC2=CC(=O)CC(C)(C)C2)cc1 52.8%
O=C1Oc2ccccc2C(=O)/C1=C/c1ccccc1O 61.1%
COc1ccc(S(=O)(=O)N2CCN(C(C)C(=O)Nc3ccc(C(C)C)cc3)CC2)cc1 (stereo not drawn) 50.6%
N/C(=N\OC(=O)Nc1ccc(Cl)c(Cl)c1)c1ncc(C(F)(F)F)cc1Cl 73.9%
O=C(Nc1ccc2oc(-c3ccccc3F)nc2c1)c1ccco1 57.8%
CN(C)/N=C/c1cn(-c2ccccc2)nc1-c1cccnc1 50.3%
Cc1cccc(C)c1N1C(=O)CN(Cc2ccccc2)C1=S 54.6%
Cc1ccc(Oc2nc(-c3ccccn3)nc3ccccc23)cc1 63.6%
O=C(NC(Nc1nc2ccc([N+](=O)[O-])cc2s1)(C(F)(F)F)C(F)(F)F)c1ccccc1 80.5%
CCCc1[nH]nc2c1C(c1ccc(Br)s1)C(C#N)=C(N)O2 (stereo not drawn) 86.6%
Oc1ccc2ccccc2c1C=Nc1ccccc1 53.2%
COc1ccc(C(=O)O/N=C(\N)Cc2ccc(Cl)cc2Cl)cc1OC 60.3%

Source: PubChem BioAssay AID463212 (Sanford-Burnham Center for Chemical Genomics, 2010)
